Lassa entry inh – blocks Lassa virus binding to or entry into cells. Lassa virus pseudotype entry inhibition, cell reporter. Potency, µM (titrated, usually from 37.9 µM), for inactives: at the highest dose activity change, negative = inhibition, hits mostly inhibitors. 300,000 tested, 1.2% active; calls by dose curve; tested in HEK293 cells; note: potency is the fitted concentration of half-maximal effect; % is set by controls: 0 for no effect and ±100 for the full control effect; nearly all actives have a fitted effect of over 50% in size
Pf growth 48h – P. falciparum growth inhibition at 48 hours (one generation); Potency, µM (highest dose often 28.7 µM), without a hit: at the highest dose activity change, negative = inhibition, hits mostly inhibitors; 310,000 tested, 5.9% active; P. falciparum luciferase growth in erythrocytes, 48 h; note: potency is the fitted concentration of half-maximal effect; % is set by controls: 0 for no effect and ±100 for the full control effect
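Luciferase-expressing parasites in RBCs, 2% Hct / 0.1% parasitemia final; RPMI 1640 + 0.5% Albumax; 37 C, 5% CO2, one generation; luminescence read-out, lower signal = inhibition.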
Pf growth 96h – P. falciparum growth inhibition at 96 hours; P. falciparum luciferase reporter growth, 96 h; Potency, µM (highest dose often 28.7 µM), for the others: at the highest dose activity change, negative = inhibition, most hits filed as inhibitors; 320,000 tested, 6.9% active; note: potency is the fitted concentration of half-maximal effect; % is set by controls: 0 for no effect and ±100 for the full control effect
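96 h incubation, 37 C, 5% CO2, of luciferase-reporter P. falciparum-infected RBCs (2% hematocrit, 0.05% parasitemia final) with test compounds; endpoint luminescence.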
Marburg entry inh – Marburg virus entry inhibition. AID 540276. Marburg virus pseudotyped entry inhibition, cell reporter. Potency, µM (top dose mostly 37.8 µM), without a hit: top-dose activity change, negative = inhibition, actives largely listed as inhibitors. 300,000 tested, 1.8% active; calls by dose curve; tested in HEK293 cells; note: potency is the fitted concentration of half-maximal effect; % is set by controls: 0 for no effect and ±100 for the full control effect
CHX counter – counter-screen hit for Shiga toxin inhibitors, cycloheximide. AID 2314. max response, %. 300,000 tested, 12% active. cell reporter, cycloheximide protein synthesis inhibition counterscreen; in the data active = max response mostly above about 13%, no sharp cut-off; inactive = mostly below about 14%; note: read at 38.3 µM for the half of the compounds with a filed dose; 0% is about no effect
Shiga toxin inh – Shiga toxin inhibition; inhibition, % at 38.7 µM; Vero cells, Shiga toxin protein synthesis inhibition reporter; 290,000 tested, 9.2% active; AID 2315; in the data active = inhibition mostly above about 28%, no sharp cut-off; inactive = mostly below about 43%; note: 0% is about no effect
* = called active by the depositor; i = inactive; ? = inconclusive; / = not tested or not shown; + = active, no number; ! = a repeat was not active; [ ] = dose if it differs, or a comment. Compounds with a hit are over-represented: about 19% of the library has one in this group of screens. Unless noted, calls come from the whole dose curve; as a rule, active = well fitted inhibition curve with a large enough effect; inconclusive = small, poorly fitted or top-dose-only effect, or another doubt; inactive = no such curve, though single readings can be large or run the other way.

SMILES | Lassa entry inh | Pf growth 48h | Pf growth 96h | Marburg entry inh | CHX counter | Shiga toxin inh
NC(=O)c1coc(-c2ccccc2)n1 | -9% | -1% | 97% | 0% | -1 | 2
CCN1C(=O)C2(C(C#N)=C(N)Oc3cc(C)oc(=O)c32)c2ccccc21 (stereo not given) | ? | 8% | 32% | 8% | -3 | 8
COc1cccc(OC)c1CN1CCCC(C(=O)c2ccccc2SC)C1 (stereo not given) | ? | ? | 9% | 6.3µM* | -8 | -7
Cc1ccc2cccc(SCC(=O)Nc3ccc(F)cc3)c2n1 | ? | / | -28% | ? | -2 | -3
O=C(Nc1ccccc1)Nc1ccccn1 | 3% | 147% | 77% | -2% | 33* | 60*
CC(C)(C)C(=O)N1CCN(c2ccc(NC(=O)c3ccco3)cc2)CC1 | -8%[46.1 µM] | -29% | ? | ? | -2 | 10
CCCc1cc(C(=O)Nc2cc(Cl)ccc2O)no1 | ? | ? | ? | -23%[46.1 µM] | 31* | 92*
Cc1[nH]c2ccccc2c1-c1nc2ccccc2[nH]1 | ? | ? | -3% | 23% | 48* | 56*
CCOC(=O)C1(Cc2cccc(OC)c2)CCCN(Cc2ccc(NC(C)=O)cc2)C1 (stereo not given) | / | ? | ? | / | 1 | -13
CC(C)CN(C(=O)COC(=O)c1ccccc1NCc1ccco1)c1c(N)n(Cc2ccccc2)c(=O)[nH]c1=O | ? | ? | ? | -12% | / | /
CCOc1ccccc1NC(=O)CCCn1cc([N+](=O)[O-])cn1 | 0%[46.1 µM] | 11% | 3.3µM* | -23%[46.1 µM] | 9 | 3
CCOc1ccc(NC(=O)C23CC4CC(C2)CC(c2ccccc2)(C4)C3)cc1 | -6% | ? | 1.9µM* | -19% | 1 | -8
O=C(c1ccc2c(c1)N(Cc1ccccc1)C(=O)c1ccccc1S2(=O)=O)N1CCN(c2ccccn2)CC1 | ? | / | / | 3.5µM* | / | /
CCOC(=O)C1CCCN(C(=O)c2ccc(NS(=O)(=O)c3ccc4[nH]c(=O)[nH]c4c3)cc2)C1 (stereo not given) | 20% | ? | 5.9µM* | 7%[46.1 µM] | / | /
Cc1ccc(Cl)cc1N1CCN(S(=O)(=O)N2CCCCC2)CC1 | -12% | -16% | 34%[5.75 µM] | ? | 8 | 11
COc1cccc(OCc2nc(-c3ccc(Br)o3)no2)c1 | 3% | 14% | 124% | -19%[46.1 µM] | 28* | 48
COC(=O)C1=C(C)N(Cc2ccccc2)C(=NCC(C)C)N[C@H]1c1ccccc1 | / | ? | 8.3µM* | / | -3 | -4
O=C(CSc1nc2c(c(C(F)(F)F)n1)CCc1ccccc1-2)NCc1ccccc1 | 1% | -11% | 21% | ? | 3 | 17
O=C(CN1CCN(S(=O)(=O)c2ccc(Cl)cc2)CC1)Nc1ccc(F)cc1F | 13% | 40% | -5% | ? | 17* | 24
CCc1nc(N2CCN(C(=O)c3ccco3)CC2)c2oc3ccccc3c2n1 | ? | / | ? | ? | -2 | -12
Cc1cccc(C(=O)N2CCN(c3ccc(N4CCOCC4)nn3)CC2)c1 | -14%[46.1 µM] | -18% | -25% | 1%[46.1 µM] | -1 | 12
O=C(O)C1CC=CCC1C(=O)Nc1ccc(N2CCN(Cc3ccccc3)CC2)cc1 (stereo not given) | 3% | 13% | 7% | ? | -2 | -1
CC(C)N1CC(COc2ccc(Br)cc2)OC1=O (stereo not given) | / | 30% | -15% | / | 11 | 3
Cc1c(Cl)cccc1NC(=S)NCCC(c1ccccc1)c1ccccc1 | ? | ? | -10% | ? | 10 | 17
Cc1cc(S(=O)(=O)N2CCCCC2CCNC(=O)C(=O)NC2CC2)ccc1F (stereo not given) | ? | -16% | ? | ? | / | /
SMILES | Lassa entry inh | Pf growth 48h | Pf growth 96h | Marburg entry inh | CHX counter | Shiga toxin inh
COc1cc2c(cc1OC)CN(CC(=O)Nc1ccccc1C(=O)NCc1ccccc1)CC2 | -21%[46.1 µM] | 17µM* | 2.9µM* | ? | 1 | -13
CCN1C2OC3OC4C(OC3OC2N(CC)S1(=O)=O)N(CC)S(=O)(=O)N4CC (stereo not given) | / | 20% | 29% | / | 2 | -1
CCN1CCCC1CNC(=O)c1cc(COc2ccc(C)c(C)c2)on1 (stereo not given) | / | -25% | 13µM* | / | 32* | 53*
COc1ccc(-c2csc(N(C)C(=O)c3cccs3)n2)cc1 | -8% | 87% | -1% | -8%[46.1 µM] | 22* | 33*
COc1ccc(-c2noc(-c3ccc(N4CCCCC4)c([N+](=O)[O-])c3)n2)cc1 | 11%[46.1 µM] | / | / | 6%[46.1 µM] | / | /
COc1ccc(NC(=S)N2CCCN(Cc3cccc(Cl)c3)C2)cc1 | ? | ? | -12% | ? | -4 | 0
Cc1ccn2c(C(=O)c3ccc(Cl)cc3)cnc2c1 | 18µM* | / | -32% | ? | 51* | 91*
CC(=O)N1CCN(C(=O)c2ccc(Oc3ccccc3)cc2)CC1 | 7% | 3% | ? | 4%[46.1 µM] | 5 | 5
COC(=O)[C@@H](NC(=O)NCc1ccc(F)cc1)C(C)C | 1% | / | -20% | 0% | -2 | -14
CCN1CCN(CCc2nc3cc(NC(=O)COc4ccccc4)ccc3n2C)CC1 | 0%[46.1 µM] | ? | ? | -6%[46.1 µM] | 12 | 11
O=C(O)c1ccc(N/C(=N\S(=O)(=O)c2ccc(Cl)cc2)c2ccccc2)cc1 | / | 36% | ? | / | -2 | 11
COc1ccc(C2=NN(C(=O)c3cccs3)C(O)(C(F)(F)F)C2)cc1 (stereo not given) | ? | 33% | -33% | ? | 21 | 12
COc1cc(C)c(CNc2ccc(OC)c(OC)c2)cc1C | / | 9.3µM* | / | 3% | 14* | 76*
Cc1ccc(NC(=O)CCCNC(=O)c2ccc(Cl)cc2)c(O)c1 | 13%[46.1 µM] | 45% | 64% | ? | 69* | 91*
CC(/C=N/NC(=O)c1cc(-c2ccc(C)o2)[nH]n1)=C\c1ccccc1 | / | -7% | -20% | -4% | -2 | -6
Cc1ccc(Nc2c([N+](=O)[O-])c(=O)oc3ccccc23)cc1 | ? | ? | ? | ? | -11 | -6
CSCCC(NC(=O)C12CC3CC(CC(C3)C1)C2)C(=O)OCC(=O)c1ccc(C)cc1 (stereo not given) | 0% | -4% | 0.33µM* | -9% | -2 | -9
COc1ccccc1C(=O)Nc1nnc(-c2ccco2)s1 | -25% | 166% | / | ? | 42* | 133*
NC(=O)CSc1nnc(NC(=O)c2cccc(S(=O)(=O)N3CCCCC3)c2)s1 | -30% | 18% | ? | 11%[14.2 µM] | -6 | -13
CCOC(=O)N1CCC(NC(=O)c2cc(-c3ccc(OC)cc3)nc3ccccc23)CC1 | / | ? | 0% | / | 2 | 13
Cc1ccc2nc(NC(=O)C3CCN(S(=O)(=O)c4cc([N+](=O)[O-])ccc4Cl)CC3)sc2c1 | ? | -1% | ? | 8.2µM* | 13* | +
CC(OC(=O)c1ccccc1C(=O)N(C)Cc1ccccc1)C(=O)NC1(C#N)CCCCC1 (stereo not given) | 3% | 10µM* | ? | -10% | / | /
NS(=O)(=O)c1ccc2nc(NC(=O)Nc3ccc(F)cc3)sc2c1 | -1%[46.1 µM] | 38% | 94% | ? | 46* | 54*
N#C/C(=C/c1ccc(N2CCCC2)c([N+](=O)[O-])c1)c1nc2ccccc2[nH]1 | 7% | ? | 49% | 15% | 42* | 65*

Screening data: PubChem BioAssay, National Center for Advancing Translational Sciences (NCATS)
